Screens from PubChem BioAssay.
PfG6PD inh = PfG6PD (Plasmodium falciparum) enzyme inhibition; PfGluPho enzyme, NADPH resazurin-diaphorase fluorescence; inhibition, % at 20 µM; 350,000 compounds, 0.78% hits; AID 504690;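 active means inhibition reaching at least a set limit at 20 µM in the primary screen, cut at about 59% in these data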
A3A deaminase = inhibitors of human APOBEC3A DNA deaminase | P31941 | recombinant A3A, FAM/TAMRA ssDNA deamination fluorescence | inhibition, % at 20 µM | 330,000 compounds, 0.41% hits | AID 493011;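 active means at least 40% inhibition at 20 µM here, with at most 30% in a related deaminase screen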
Target sequence (P31941 whole entry, looked up): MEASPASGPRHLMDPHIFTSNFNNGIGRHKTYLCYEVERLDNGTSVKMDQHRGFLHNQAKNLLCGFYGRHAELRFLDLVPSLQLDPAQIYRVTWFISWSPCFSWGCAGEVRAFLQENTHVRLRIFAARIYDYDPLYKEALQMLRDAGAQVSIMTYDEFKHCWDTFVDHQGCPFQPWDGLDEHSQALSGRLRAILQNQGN
A3G deaminase = APOBEC3G (human) deaminase inhibition. Q9HC16. recombinant A3G, ssDNA deamination FAM/TAMRA fluorescence. inhibition, % at 20 µM. 330,000 compounds, 0.28% hits. AID 493012;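 active means inhibition of at least 40% at 20 µM, with no more than 30% in the related APOBEC3A deaminase screen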
Target sequence (Q9HC16 whole entry, looked up): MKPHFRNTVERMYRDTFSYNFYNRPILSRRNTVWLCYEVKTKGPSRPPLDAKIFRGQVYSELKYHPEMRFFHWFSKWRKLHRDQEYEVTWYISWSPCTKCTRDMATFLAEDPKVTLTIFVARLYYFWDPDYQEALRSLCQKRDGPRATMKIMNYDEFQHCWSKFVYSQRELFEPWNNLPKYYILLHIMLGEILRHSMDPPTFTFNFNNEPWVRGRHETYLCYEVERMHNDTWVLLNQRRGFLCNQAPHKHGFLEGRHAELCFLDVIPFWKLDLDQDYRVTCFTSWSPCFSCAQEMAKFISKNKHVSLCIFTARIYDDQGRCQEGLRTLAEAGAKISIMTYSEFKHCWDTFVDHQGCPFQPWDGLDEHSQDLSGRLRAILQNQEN
GC-B act = GC-B (human) receptor activation | activation, % at 10 µM | P20594 | HEK293-GC-B cells, CNP EC30, cGMP TR-FRET; 0% at EC30 CNP, 100% saturating CNP | 370,000 compounds, 0.11% hits;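 active means activation at 10 µM reaching about 35% in either raw or pattern-adjusted values, limit read from the data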
Neddyl block = cullin neddylation inhibition. inhibition, % at 25 µM. AID 651699. TR-FRET cullin neddylation, biochemical. 360,000 compounds, 0.58% hits. P61081+Q13564; in the data active means inhibition above about 36%
GC-A act = GC-A (human) enzyme activation | P16066 | HEK293 GC-A cells, cGMP TR-FRET, EC30 ANP; 0% at EC30 ANP, 100% saturating ANP | activation, % at 10 µM | 370,000 compounds, 0.14% hits; in the data active means activation above about 40%
Hits are given with their value; . = inactive; / = no result given. Compounds with a hit are over-represented: about 2% of the library has one in this group of screens.

SMILES	PfG6PD inh	A3A deaminase	A3G deaminase	GC-B act	Neddyl block	GC-A act
O=C1CSC(=S)N1/N=C/c1ccc(O)c(O)c1O	79	.	.	/	.	/
COc1ccc(/C=N/NC(=O)c2cc3c(OC)ccc(OC)c3[nH]2)cc1O	.	.	.	.	41.4	.
CCN(CC)CCNC(=O)c1cn(CC)c2cc(N3CCN(C)CC3)c(F)cc2c1=O	.	.	.	.	47	.
Cc1ccc(Cn2cc(CN3[C@@H](Cc4ccccc4)COc4cc(Br)ccc4S3(=O)=O)nn2)cc1	/	/	/	.	/	.
Cc1cccc(Nc2nc3c(S(=O)(=O)c4ccccc4)nnn3c3ccccc23)c1	.	.	.	42	.	.
COc1cc2c(cc1NC(=O)CSc1nnc(-c3ccccc3F)n1-c1ccc(C)cc1)oc1ccccc12	/	/	/	.	/	.
COC1=CC(=O)CC(C)C12Oc1cc(OC)cc(OC)c1C2=O (configuration not stated)	.	.	.	.	.	.
CCCCNc1ccc(S(N)(=O)=O)cc1[N+](=O)[O-]	/	.	.	/	/	/
CC1(C)CC(NNCCC#N)=CC(=[N+]2CCCC2)C1	.	.	.	.	.	.
CCOC(=O)CSc1nc(-c2ccccc2)ns1	.	.	.	.	.	55.1
CCC(=O)OCCNc1cc(Sc2nc3ccccc3[nH]2)c2nonc2c1[N+](=O)[O-]	.	/	/	.	.	42.9
COc1cc(-c2nc3cnccn3c2Nc2ccc(C(C)C)cc2)ccc1O	.	.	.	.	/	55
O=C(Nc1nc2c(Br)cccc2s1)c1ccc2c(c1)OCCO2	/	/	/	.	/	.
O=[N+]([O-])c1c(Nc2cccc(O)c2)cc(Cl)c2nonc12	.	.	.	37.0	.	.
CSc1ccccc1NC(=O)CSc1n[nH]c(N)n1	.	.	.	.	.	.
CCOC(=O)Cn1cc(CN2C(C(=O)OC)CN(C3CCCC3)CCS2(=O)=O)nn1 (configuration not stated)	/	/	/	.	/	.
CCN(CC)CCOc1ccc(Br)cc1	.	.	.	.	.	.
O=C(/C=C/c1ccccc1Cl)OCC(=O)N1CCCC1	.	.	.	.	.	.
COc1ccccc1-n1c(C)cc(/C=C2/C(=N)N3C(=NC2=O)SN=C3S(C)(=O)=O)c1C	.	.	.	.	59.1	.
CC(C)[C@@H]1OC(=O)[C@@H]2CCCN2C(=O)[C@H](C)OC(=O)[C@H](C)[C@@H](C(C)C)NC(=O)[C@@H]2CCCN2C(=O)[C@H]([C@H](C)Cc2ccccc2)NC(=O)[C@@H]2CCCN2C(=O)[C@@H](C(C)C)N(C)C1=O	/	/	/	.	/	.
CSCC[C@H](NC(=O)[C@H](Cc1ccccc1)n1c(=O)[nH]c2ccccc2c1=O)C(=O)N1CCC[C@H]1C(=O)O	.	.	.	83	.	.
CC(C)N(CCNS(=O)(=O)c1ccc(Cl)cc1)C(C)C	.	.	.	.	.	.
O=C(CCn1cnc(-c2ccccc2)c1-c1ccccc1)N/N=C/c1ccccc1O	.	.	.	.	54	.
Cc1ccc(Cn2c(=N)c(C(=O)NCc3ccco3)cc3c(=O)n4ccccc4nc32)cc1	.	.	.	.	63	53
CCn1c(/C=C/N(C(C)=O)c2ccccc2)[n+](CCCS(=O)(=O)[O-])c2cc(Cl)c(Cl)cc21	.	.	.	.	.	.
SMILES	PfG6PD inh	A3A deaminase	A3G deaminase	GC-B act	Neddyl block	GC-A act
Cc1[nH]nc(-c2ccc(O)cc2O)c1-c1ccc(Cl)cc1	.	.	.	.	.	69.6
Oc1c(Cl)cccc1C=Nc1cc(C(F)(F)F)ccc1N1CCCC1	.	.	.	.	.	.
C=CCn1c(=O)c2c3c(sc2n2c(Nc4ccc(OC)cc4)nnc12)CCCC3	.	.	.	54.2	.	47.7
Cc1c(C(N)=O)sc2nc(-c3ccccc3)cn12	.	.	.	74	.	.
Oc1ccccc1CNc1cnc2ccccc2c1	.	.	.	.	50.1	.
Cc1ccn2c(Nc3ccc4c(c3)OCO4)c(-c3ccc(O)cc3)nc2c1	.	.	.	.	/	47
CC(C)=C[C@@H]1C[C@H](C)[C@H]2CC[C@H](C)c3c(O)c(O)c(C)c1c32	79.1	.	.	.	.	.
COc1ccc(NC(=O)c2ccc(-n3cccn3)c([N+](=O)[O-])c2)cc1	.	.	.	.	.	.
CCC(=O)N1CCc2cc(Br)c(S(=O)(=O)NCc3ccccc3OC)cc21	/	/	/	.	/	.
O=C(Oc1nsnc1N1CCOCC1)N(c1ccccc1)c1ccccc1	.	.	.	.	.	.
CCOC(=O)N1C(=O)C[C@](Sc2ccc(OC)cc2)(C(=O)N2CCN(c3ncccn3)CC2)[C@H]1c1ccc(OC)cc1	/	/	/	.	/	.
COc1ccc(-n2c(SCC(=O)NCCCSC)nnc2-c2ccncc2)cc1	/	/	/	.	/	.
Cc1cc(C)c(C)c(S(=O)(=O)N2CCC(C(=O)NNC(=O)c3ccccc3O)CC2)c1C	.	.	.	.	52	.
O=C(O)CCc1ccc(-c2ccccc2)n1CC1CCCO1 (configuration not stated)	.	.	.	.	52.5	.
CCN1CCCC1CNC(=O)c1cc2cc(F)ccc2[nH]1 (configuration not stated)	.	.	.	.	45.2	.
COC1=CC(=O)C(C2CC(=O)c3c(O)cc(O)cc3O2)=CC1=O (configuration not stated)	124	/	/	.	.	.
O=c1c(Cl)cc(Cl)nn1-c1ccccc1	.	.	.	.	.	46.6
CN1Cc2nnn(Cc3ccccc3)c2-c2ccccc2S1(=O)=O	/	/	/	.	/	.
c1ccc2nc(-c3nc4ccccc4o3)ccc2c1	.	.	.	.	40	.
COC(=O)[C@]12C[C@H](CC(=O)N3CCSCC3)C(=O)N(Cc3ccc4c(c3)OCO4)C1=C[C@H](C(C)C)O[C@@H]2C1CC1	/	/	/	.	/	.
Cc1coc2c1C(=O)C(=O)c1c-2ccc2c(C)cccc12	63.7	.	.	/	.	/
COC(=O)C1CCN(C(=O)COC(=O)c2oc3ccc(OC)cc3c2C)CC1	.	.	.	.	66.2	.
COc1ccc2cc3cc(C(=O)N4CCCCCC4)oc3nc2c1	.	.	.	/	63.0	/
O=C(CSc1ncnc2c1oc1ccccc12)Nc1ccccc1F	.	.	.	.	.	63
COC(=O)[C@]12C[C@H](CC(=O)N3CCOCC3)C(=O)N(Cc3ccccc3)C1=C[C@H](C(C)(C)C)O[C@@H]2C	/	/	/	.	/	.
SMILES	PfG6PD inh	A3A deaminase	A3G deaminase	GC-B act	Neddyl block	GC-A act
N/C(=N\N=Cc1ccc2c(c1)OCO2)NN=Cc1ccc2c(c1)OCO2	.	/	/	.	41.5	.
COC(=O)C1=CC(=O)C=C(OC)[C@@]12Oc1cc(C)cc(OC)c1C2=O	/	/	/	.	/	79.0
CCOC(=O)Cn1cc(CN2C(C(=O)OC)CN(Cc3ccccc3)CCS2(=O)=O)nn1 (configuration not stated)	/	/	/	.	/	.
Fc1ccc(N=c2ssnc2Cl)c(F)c1	87.2	.	73.5	.	.	.
CCN1C(=S)N[C@@H](c2cccc(F)c2)C(C(=O)OC)=C1C	.	.	.	45	.	.
CCn1cc(C(=O)NCCC(C)C)c(=O)c2cc(F)c(N3CCN(C)CC3)cc21	.	.	.	.	44	.
CC(=O)N1CCN(C(=O)CCn2nnc3ccccc32)CC1	/	/	/	.	/	.
CC(C)(C)OC(=O)CN1C(=O)S/C(=C\c2ccc(-c3cccc(C(=O)O)c3)o2)C1=O	/	45.0	.	/	/	/
O=C(OCCN1CCN(C2CN(Cc3cn(Cc4ccccc4C(F)(F)F)nn3)S(=O)(=O)C2)CC1)c1cc2ccccc2o1 (configuration not stated)	/	/	/	.	/	.
